# In publication PMC11006913:
# Molecular target: PITX2 (Homo sapiens, UniProt Q99697 72-157)
# Experiment: PBM; 200 nM protein, PBS
# Settings: dsDNA, one strand shown
row,Sequence,binding signal
1,AGCACGCC,"8.07 upbm affinity estimate (log intensity, higher = more binding, comparable within an allelic series)"
2,AAATCTCC,"10.8 upbm affinity estimate (log intensity, higher = more binding, comparable within an allelic series)"
3,AGGGATAG,"9.94 upbm affinity estimate (log intensity, higher = more binding, comparable within an allelic series)"
4,CATGTTCG,"8.09 upbm affinity estimate (log intensity, higher = more binding, comparable within an allelic series)"
5,ACTTGATC,"10.2 upbm affinity estimate (log intensity, higher = more binding, comparable within an allelic series)"
6,CAGACACG,"7.83 upbm affinity estimate (log intensity, higher = more binding, comparable within an allelic series)"
7,ACTAAGCC,"12.4 upbm affinity estimate (log intensity, higher = more binding, comparable within an allelic series)"
8,AAGCTTAG,"11.4 upbm affinity estimate (log intensity, higher = more binding, comparable within an allelic series)"
9,GTCCACTA,"7.94 upbm affinity estimate (log intensity, higher = more binding, comparable within an allelic series)"
10,CAGTACTG,"7.98 upbm affinity estimate (log intensity, higher = more binding, comparable within an allelic series)"
11,CCTACGTC,"7.98 upbm affinity estimate (log intensity, higher = more binding, comparable within an allelic series)"
12,AATTCCAC,"9.99 upbm affinity estimate (log intensity, higher = more binding, comparable within an allelic series)"
13,TAGATTAA,"12.4 upbm affinity estimate (log intensity, higher = more binding, comparable within an allelic series)"
14,GGATTTAC,"12.3 upbm affinity estimate (log intensity, higher = more binding, comparable within an allelic series)"
15,GAGATATC,"8.8 upbm affinity estimate (log intensity, higher = more binding, comparable within an allelic series)"
16,ACGTCTCC,"7.95 upbm affinity estimate (log intensity, higher = more binding, comparable within an allelic series)"
17,CAGTTCCG,"8.03 upbm affinity estimate (log intensity, higher = more binding, comparable within an allelic series)"
18,TCTTGGCA,"7.96 upbm affinity estimate (log intensity, higher = more binding, comparable within an allelic series)"
19,AAGATAAT,"10.6 upbm affinity estimate (log intensity, higher = more binding, comparable within an allelic series)"
20,CAAAATAC,"9.13 upbm affinity estimate (log intensity, higher = more binding, comparable within an allelic series)"

row,Sequence,binding signal
1,ATGAGCCC,"9.64 upbm affinity estimate (log intensity, higher = more binding, comparable within an allelic series)"
2,TAAGCTTA,"12.3 upbm affinity estimate (log intensity, higher = more binding, comparable within an allelic series)"
3,ACATACGT,"8.05 upbm affinity estimate (log intensity, higher = more binding, comparable within an allelic series)"
4,CTGGCCGC,"8.13 upbm affinity estimate (log intensity, higher = more binding, comparable within an allelic series)"
5,GCGGCGCC,"7.97 upbm affinity estimate (log intensity, higher = more binding, comparable within an allelic series)"
6,ACTCGACC,"7.76 upbm affinity estimate (log intensity, higher = more binding, comparable within an allelic series)"
7,GAGATCAC,"9.79 upbm affinity estimate (log intensity, higher = more binding, comparable within an allelic series)"
8,ACACCAGC,"8.12 upbm affinity estimate (log intensity, higher = more binding, comparable within an allelic series)"
9,AGGATTTA,"12.4 upbm affinity estimate (log intensity, higher = more binding, comparable within an allelic series)"
10,AGGCGTCC,"7.84 upbm affinity estimate (log intensity, higher = more binding, comparable within an allelic series)"
11,ATACCTTA,"9.97 upbm affinity estimate (log intensity, higher = more binding, comparable within an allelic series)"
12,CGCCTGTC,"8.14 upbm affinity estimate (log intensity, higher = more binding, comparable within an allelic series)"
13,CCGAGCAG,"8.01 upbm affinity estimate (log intensity, higher = more binding, comparable within an allelic series)"
14,GGAATAAA,"9.51 upbm affinity estimate (log intensity, higher = more binding, comparable within an allelic series)"
15,GGCATTAC,"10.5 upbm affinity estimate (log intensity, higher = more binding, comparable within an allelic series)"
16,CTCCCCGA,"8.1 upbm affinity estimate (log intensity, higher = more binding, comparable within an allelic series)"
17,GCCTCACC,"8.04 upbm affinity estimate (log intensity, higher = more binding, comparable within an allelic series)"
18,GCAGTCGC,"7.82 upbm affinity estimate (log intensity, higher = more binding, comparable within an allelic series)"
19,ATCCTTAC,"9.47 upbm affinity estimate (log intensity, higher = more binding, comparable within an allelic series)"
20,CTAGCGAG,"8.11 upbm affinity estimate (log intensity, higher = more binding, comparable within an allelic series)"
